From PubChem BioAssay (EPA / NIEHS)
Inconclusive results are not listed. Activity calls are given as the source filed them. How the source made its calls, unless noted: active means hit-call score of the fitted dose curve at least 0.9, where 1 is the maximum; inactive means score below 0.9.

Columns and labels:
[1] = ACEA_ER_80hr: ACEA Biosciences xCELLigence Real-Time Cell Analysis on Estrogen Receptor Agonism for Proliferation (AID 2282667; active means hit-call score of the fitted dose curve at least 0.9, where 1 is the maximum); details: T47D proliferation, impedance (xCELLigence), 80 h
How it was run: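 T-47D cells monitored by electrical impedance (xCELLigence) with compound present throughout; 80 h timepoint, positive-direction fitting versus DMSO. Eight-point 1:4 dilutions from 100 uM final, duplicate plates.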

[2] = APR_HepG2_CellCycleArrest_24hr: Apredica 24-hour HepG2 Assay for Cell Cycle Arrest (AID 2282905); details: imaging, actives raise or lower the signal;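 further: cell cycle arrest scored as ratio of 2N to 4N nuclear DNA content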
How it was run: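 Readout: Hoechst 33342 nuclear DNA content by high-content fluorescent imaging, six images/well, 20x. Human HepG2 liver cells, 24 hr compound exposure, 0.39–200 uM, final DMSO 0.5% v/v. Gain or loss fitted relative to DMSO baseline.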

[3] = APR_HepG2_NuclearSize_24hr: Apredica 24-hour HepG2 Assay for Nuclear Size (AID 2282907); details: high-content imaging, actives raise or lower the signal
How it was run: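 Read-out: nuclear diameter from Hoechst 33342 (2 ug/mL) imaging of fixed HepG2 cells, 20x, six fields/well. Compounds ran at 0.39–200 uM for 24 hr, 0.5% DMSO final. Gain or loss was fitted bidirectionally relative to the DMSO baseline.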

[4] = APR_HepG2_CellLoss_24hr: Apredica 24-hour HepG2 Assay for Cell Loss (AID 2282908); details: high-content imaging;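 on AC50: fit in both directions so a hit may be cell loss or gain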
How it was run: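 Read-out: Hoechst 33342-stained nuclei counted by automated fluorescence imaging after formaldehyde fixation and Triton permeabilization. Ten concentrations, 0.39 to 200 uM, duplicate wells, 0.5% DMSO final. Gain or loss of signal fitted relative to DMSO baseline.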

[5] = APR_HepG2_MicrotubuleCSK_24hr: Apredica 24-hour HepG2 Assay for Microtubule CSK Stabilty (AID 2282909); details: HepG2 microtubule cytoskeleton imaging, actives raise or lower the signal
How it was run: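 Read-out: alpha-tubulin immunofluorescence intensity by automated high-content imaging of fixed HepG2 cells after 24 h compound treatment. Ten concentrations, 0.39 to 200 uM, in duplicate; DMSO 0.5% v/v. Taxol positive control; DMSO-normalized bidirectional curve fitting.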

[6] = APR_HepG2_MitoticArrest_24hr: Apredica 24-hour HepG2 Assay for Mitotic Arrest (AID 2282910); details: high-content imaging, actives raise or lower the signal
How it was run: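 Treatment lasted 24 hr in the human HepG2 line at 0.39–200 uM, solvent held at 0.5% DMSO. Fixed cells were stained with Hoechst 33342 and anti-phospho-histone H3, imaged at 20x, and analysed by gain- or loss-of-signal fitting against DMSO.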

[7] = APR_HepG2_MitoMembPot_24hr: Apredica 24-hour HepG2 Assay for Mitochondrial Membrane Potential (AID 2282911); details: imaging, actives raise or lower the signal
How it was run: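 HepG2 cells exposed 24 h to 0.39–200 uM compounds in duplicate, 0.5% v/v DMSO final. MitoTracker Red CMXRos 250 nM loaded 30 min before formaldehyde fixation; high-content imaging at 20x, bidirectional fit versus DMSO.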

[8] = APR_HepG2_MitoMass_24hr: Apredica 24-hour HepG2 Assay for Mitochondrial Mass (AID 2282912); details: high-content imaging, actives raise or lower the signal
How it was run: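 HepG2, 24 hr dosing, 10 concentrations 0.39–200 uM in duplicate, DMSO 0.5% final. MitoTracker Red CMXRos 250 nM, 30 min pre-fix; 3.7% formaldehyde fix. Imaging-based fluorescence intensity; gain/loss fit vs DMSO baseline.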

[9] = APR_HepG2_p53Act_24hr: Apredica 24-hour HepG2 Assay for p53 Activation (AID 2282913); details: high-content imaging, actives raise or lower the signal;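 further: p53 protein immunofluorescence averaged per cell in HepG2 with Hoechst nuclei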
How it was run: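 HepG2 cells exposed 24 h to compounds at 0.39–200 uM in duplicate, 0.5% v/v DMSO final; fixed, permeabilized, stained with anti-p53 antibody and Hoechst 33342; fluorescence imaging; bidirectional curve fit versus DMSO.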

[10] = APR_HepG2_CellCycleArrest_72hr: Apredica 72-hour HepG2 Assay for Cell Cycle Arrest (AID 2282914); details: high-content imaging, actives raise or lower the signal
How it was run: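 HepG2 cells exposed 72 h in duplicate to 0.39–200 uM compound, 0.5% DMSO final. Formaldehyde-fixed, Hoechst 33342-stained nuclei imaged at 20x, six fields per well; DNA content per valid cell quantified by cell-cycle image analysis, bidirectional fit versus DMSO.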

[11] = APR_HepG2_CellLoss_72hr: Apredica 72-hour HepG2 Assay for Cell Loss (AID 2282915); details: high-content imaging
How it was run: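 HepG2 cells were exposed for 72 hr to compounds at 0.39–200 uM (ten concentrations, duplicate) in 0.5% v/v final DMSO. Nuclei were stained with Hoechst 33342 after 3.7% formaldehyde fixation, imaged at 20x, and counted; fits bidirectional versus DMSO.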

[12] = APR_HepG2_P-H2AX_72hr: Apredica 72-hour HepG2 Assay for H2AX Phosphorylation (AID 2282916); details: imaging, actives raise or lower the signal;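 further: phospho-histone H2A.x immunostain intensity per cell marking DNA damage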
How it was run: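 Readout: phospho-H2A.x immunofluorescence (FITC secondary) plus Hoechst nuclear stain, high-content imaging at 20x, six fields/well. HepG2, 72 hr compound exposure, 0.39–200 uM, final DMSO 0.5% v/v. Gain or loss fitted relative to DMSO baseline.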

[13] = APR_HepG2_MitoMembPot_72hr: Apredica 72-hour HepG2 Assay for Mitochondrial Membrane Potential (AID 2282917); details: imaging, actives raise or lower the signal
How it was run: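 HepG2 cells exposed 72 h to compounds at 0.39–200 uM (0.5% v/v DMSO, duplicates); MitoTracker Red CMXRos 250 nM loaded 30 min before 3.7% formaldehyde fixation, imaged by HCS fluorescence. Bidirectional fit versus DMSO.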

[14] = APR_HepG2_MitoticArrest_72hr: Apredica 72-hour HepG2 Assay for Mitotic Arrest (AID 2282918); details: high-content imaging, actives raise or lower the signal
How it was run: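 HepG2 cells treated 72 h at 0.39–200 uM, 0.5% DMSO final; formaldehyde-fixed, stained with Hoechst 33342 and phospho-histone H3 antibody, imaged by high-content fluorescence; bidirectional fit versus DMSO.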

[15] = APR_HepG2_MicrotubuleCSK_72hr: Apredica 72-hour HepG2 Assay for Microtubule CSK Stabilty (AID 2282919); details: HepG2 microtubule cytoskeleton, high-content imaging, actives raise or lower the signal
How it was run: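 Ten-point dosing (0.39–200 uM, 0.5% DMSO) of HepG2 for 72 hr, with taxol as the cytoskeletal positive control. The cells were formaldehyde-fixed and then stained with alpha-tubulin/Cy5 and Hoechst. Imaging at 20x used a −2 um Z offset for tubulin.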

[16] = APR_HepG2_P-H2AX_24hr: Apredica 24-hour HepG2 Assay for H2AX Phosphorylation (AID 2282920); details: high-content imaging, actives raise or lower the signal
How it was run: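 HepG2 cells dosed 24 h at 0.39–200 uM (10 points, duplicate, 0.5% DMSO final). Formaldehyde-fixed and permeabilized, then immunostained for phospho-H2A.x with Hoechst. Fluorescence quantified by high-content imaging, fitted bidirectionally versus DMSO.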

[17] = APR_HepG2_StressKinase_72hr: Apredica 72-hour HepG2 Assay for Stress Kinase (AID 2282921); details: HepG2 stress kinase (phospho-c-Jun) imaging, actives raise or lower the signal
How it was run: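 Phospho-c-Jun immunofluorescence measured by high-content imaging at 20x, six fields per well; bidirectional curve fitting against DMSO as baseline. Dosing: 0.39–200 uM, 72 h, 0.5% DMSO final.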

[18] = APR_HepG2_StressKinase_24hr: Apredica 24-hour HepG2 Assay for Stress Kinase (AID 2282922); details: HepG2 stress kinase (phospho-c-Jun) imaging, actives raise or lower the signal
How it was run: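 After 24 hr compound treatment (up to 200 uM, final DMSO 0.5% v/v), HepG2 cells are fixed and multiplex-labeled; phospho-c-Jun intensity is captured by high-content fluorescence imaging and analyzed relative to DMSO.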

[19] = APR_HepG2_p53Act_72hr: Apredica 72-hour HepG2 Assay for p53 Activation (AID 2282923); details: high-content imaging, actives raise or lower the signal;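 further: average cellular p53 protein immunofluorescence intensity in HepG2 cells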
How it was run: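 Readout: p53 immunofluorescence quantified by automated high-content imaging at 20x, six fields per well, nuclei located via Hoechst. Dosing ran 72 hr over ten concentrations from 0.39 to 200 uM; bidirectional curve fitting against DMSO baseline.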

[20] = APR_HepG2_MitoMass_72hr: Apredica 72-hour HepG2 Assay for Mitochondrial Mass (AID 2282924); details: high-content imaging, actives raise or lower the signal;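 further: MitoTracker Red CMXRos stain intensity per cell imaged as mitochondrial mass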
How it was run: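 Steps: treat HepG2 72 hr (0.39–200 uM, duplicate wells); load MitoTracker Red CMXRos, 250 nM, 30 min; fix with 3.7% formaldehyde, permeabilise with 0.5% Triton X-100; capture images, nuclei via Hoechst 33342; fit bidirectionally against DMSO.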

Measured: AC50

CCCCCCCC(=O)O
active: [7] 0.0327 µM
inactive: all other assays above

CCCCC(CC)COC(=O)CCCCC(=O)OCc1ccccc1 (stereo not drawn)
inactive: all assays above

CC(C)CCCCCCOC(=O)CCCCC(=O)OCCCCCCC(C)C
inactive: all assays above

CCOC(=O)CC(O)(CC(=O)OCC)C(=O)OCC
active: [1] 750 nM
inactive: all other assays above

CN1CCC[C@H]1c1cccnc1
not listed: [9] | [19]
inactive: all other assays above

OC1CCCCC1
inactive: all assays above

CN1CCN(c2ccccc2/C=C2\SCCN(c3ccc(Cl)c(Cl)c3)C2=O)CC1
inactive: [1] | [2] | [8] | [10] | [12] | [13] | [18] | [19]
active: [3] 11.2 µM | [4] 24 µM | [5] 80.7 µM | [6] 7.46 µM | [7] 53.6 µM | [9] 23.5 µM | [11] 12.4 µM | [14] 4.25 µM | [15] 23.5 µM | [16] 32.7 µM | [17] 19.4 µM | [20] 109 µM

ClC1=C(Cl)C(Cl)(Cl)C(Cl)=C1Cl
inactive: all assays above

CC[C@H](C)[C@@H](C(=O)O)n1sc2ccccc2c1=O
active: [7] 100 µM
inactive: all other assays above

Oc1cc2ccccc2c2ccccc12
inactive: [1] | [3] | [10] | [17]
active: [2] 37.1 µM | [4] 13.1 µM | [5] 55 µM | [6] 7.13 µM | [7] 43.1 µM | [8] 97.7 µM | [9] 3.2 µM | [11] 4.01 µM | [12] 58.6 µM | [13] 38.2 µM | [14] 8.45 µM | [15] 8.21 µM | [16] 3.28 µM | [18] 121 µM | [19] 111 µM | [20] 61.3 µM

COCC(C)O (stereo not drawn)
active: [7] 0.0477 µM
inactive: all other assays above

CC1=C(/C=C/C(C)=C/C=C/C(C)=C/C(=O)O)C(C)(C)CCC1
active: [1] 1.33 nM | [3] 114 µM | [4] 103 µM | [6] 109 µM | [7] 83.2 µM | [8] 92.6 µM | [11] 62 µM | [16] 86.8 µM | [20] 79.9 µM
inactive: all other assays above
